# Test results from publication PMC13494018.
# Unmarked numbers belong to inactive results. How the calls were made is not given here.
# B1: d8r1_design_ppi_139_dldesign_0_cycle0_af2pred (protein)
# chain: EELLEKLKEKAEKVKKLAEEGAEAEELEKARKELGAALSALTRAIAEASPELAAKGREAAAEAAKAAIKAGEKAEELKKA
# B2: d8r1_design_ppi_87_dldesign_0_cycle0_af2pred (protein)
# chain: MEEEFDERMRKAAEYLAKMDAALAAIKAAGDRAEAEKLLAELRKAGEEMAKELGEAGKAIKEALEAQAQAALAA
# B3: d8r1_design_ppi_1408_dldesign_0_cycle1_af2pred (protein)
# chain: EESVKASILAAIERGARLLAAENPAAGVAALTVARVLTTTGGLGSAIAGAAAFAAIAAAATGARGAAIGGSVVSFTVKLVEMYK
# B4: d8r1_design_ppi_305_dldesign_0_cycle1_af2pred (protein)
# chain: AEEALKLLAEAAAAASPEVAALANQALALLKQAENPEAMKQAIALLNAAYLAADPAIQPLIRRALQLAMQVLAKADR
# B5: d8r1_design_ppi_219_dldesign_0_cycle1_af2pred (protein)
# chain: DARLERVAKVTAEAYAKVAAVAAGEKLPLARRAAALLAAGGFSPEAAAEYFAEAKAIAAEIGPEAAAIIEEAGKAV
# B6: d8r1_design_ppi_290_dldesign_0_cycle1_af2pred (protein)
# chain: SKAEAEKLKAQIEAAKAAGVAGDAATAAAAIAAITALADQAAALDPEYAAEVVNAANKAMLAVGDAREAKAAA
# B7: d8r1_design_ppi_1423_dldesign_0_cycle0_af2pred (protein)
# chain: STAEKIAKYNKFAEEAKAAAKRVAEEGEEAAKEAIETLKKLAKESDAETAETLNKLAEIAEEGGGSAALAAMQAAAVHFANKAAKLAA
# B8: d8r1_design_ppi_645_dldesign_0_cycle0_af2pred (protein)
# chain: KLEEAKEKLEKGKELLKKAKEDPENAIEYAKEALKEFSEASRLAAEAAKDEEYKEEAEELLKEANKLASEATQLLAKKASEEEK
# B9: d8r1_design_ppi_679_dldesign_0_cycle1_af2pred (protein)
# chain: ATAEARRAVVEEAIARITAALADRPQWAAKAAAVLERGARLGREAEAARAVAAMLEVLGYTEAAAVAAEAAERIAAL
# B10: d8r1_design_ppi_43_dldesign_0_cycle0_af2pred (protein)
# chain: MEALERASRVLAEAARLAMKNPAYAPAFAEVAAAYRETIAAYKESPEAAKEAAERLEKLAAERIAAAKAAL
# B11: d8r1_design_ppi_78_dldesign_0_cycle1_af2pred (protein)
# chain: SMKKEEAKKVAEEARKAAKEAEELAKKIGDAKLAQQAKNIAAGADKAAEFGSLNMVKAFLREAKKLKEEAKKKLA
# B12: d8r1_design_ppi_502_dldesign_0_cycle0_af2pred (protein)
# chain: SFEEEKKKADEYMTKAAELAPPELKPAVQNMRDGILKAFEVSPKSALNLAKSALRWVKKHGSEEAAKEMEKALEHLEKAAE
# B13: d8r1_design_ppi_456_dldesign_0_cycle1_af2pred (protein)
# chain: SAQAAAAEKLRALADAIAAASPAYQPAANALRAAAVVAEKSGNGASALALLDAAIAAAAKVPGGAEWAAAIRAAAAEVRAAFA
# B14: d8r1_design_ppi_321_dldesign_0_cycle1_af2pred (protein)
# chain: GSNFEKAYYAGEAYSYAYAAVKEAKALVKALGDAAKPLLDEAEALLKKIEEVLKNGNLEEAKKMLEEAKALLEKVKAA
# B15: d8r1_design_ppi_1080_dldesign_0_cycle0_af2pred (protein)
# chain: SMESVLKSAESLAEAARRLAAERAAEPELVLRAAENALAGGTKLGEARGPEVAKKVRERMEATLAEIRARLA
# B16: d8r1_design_ppi_1135_dldesign_0_cycle1_af2pred (protein)
# chain: DPREQFAAAVKEAAAALPDIADQVLALGEQALAAEGQAAADAMKAFVTLVTAAAAKASPEAAKAAGIAAANAMKAVSKIEE
# B17: d8r1_design_ppi_790_dldesign_0_cycle1_af2pred (protein)
# chain: KAEEAKALAEKAIAAAPDVDAAAEEIAAAVKLGTGEALVAAARAAAAAIRALGDPAAQARLLELAREHGSRTYAAVAAGLAIARAEAA
# B18: d8r1_design_ppi_419_dldesign_0_cycle0_af2pred (protein)
# chain: SELEEEARKAEEEFRAALAELEAAAAELEKLDPAAGATARRAAEGARGLLELAKKFSVKSQLNVAKSMLRGAERQLAAARARVAALK
# B19: d8r1_design_ppi_1323_dldesign_0_cycle1_af2pred (protein)
# chain: MKASIKHLIEQAKKYAKEAKETGSDALARAAASAAAAAAVLAKEAGDKELAKEAEKVAKEIAEVAPPSIAKYAKEAAKLAAE
# Target: PDL1, Q9NZQ7
# Sequence (Q9NZQ7 whole entry): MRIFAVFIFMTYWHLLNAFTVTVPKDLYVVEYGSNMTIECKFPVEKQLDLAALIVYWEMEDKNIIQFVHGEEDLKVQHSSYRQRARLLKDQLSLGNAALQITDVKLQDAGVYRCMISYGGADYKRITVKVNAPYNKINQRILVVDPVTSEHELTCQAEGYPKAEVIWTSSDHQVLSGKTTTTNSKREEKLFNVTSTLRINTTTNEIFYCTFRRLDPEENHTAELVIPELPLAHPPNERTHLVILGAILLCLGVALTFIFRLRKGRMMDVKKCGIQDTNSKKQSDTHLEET
row,Binder,binding in a display sort
1,B1,not found
2,B2,not found
3,B3,not found
4,B4,not found
5,B5,not found
6,B6,not found
7,B7,not found
8,B8,not found
9,B9,not found
10,B10,not found
11,B11,not found
12,B12,not found
13,B13,not found
14,B14,binds (active)
15,B15,not found
16,B16,not found
17,B17,not found
18,B18,not found
19,B19,not found
